Compounds without any hit were thinned out: in the full panel of roughly 83,000, 20% have a hit.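 Treatment: one concentration, 48 hours, 96-well format. Scoring: percent growth, with anything below 10 considered active.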 The source made the active and inactive calls.

The test has as its system IGROV1 ovarian. Put plainly: NCI-60 one-dose screen, 48 h (100 = growth as untreated, 0 = no growth, -100 = all killed). The note with it: 10 µM unless noted.
`CCOC(=O)C1C(=O)NC(C(=O)OCC)(C(=O)OCC)C1CC` (stereo not drawn): the growth is 124% (inactive). Take `c1cc[n+](Cc2ccnc3ccccc23)cc1`: the growth was 117% (inactive).

As to `COC(=O)Nc1ccc2ccc3c(NC(=O)OC)ccc4ccc1c2c43` (tested in a mixture with another compound), the growth was 51.1% (inactive). The result for `COc1cc(/C=C/c2cc(/C=C/c3ccc(O)c(OC)c3)n(C(=O)c3ccc(Cl)cc3)n2)ccc1O` reads 34% (inactive). Regarding `CCCCCN1C(=O)CCC1=O`, the growth was 110% (inactive). On to `CCC(C)C1NC(=O)C(CCNCS(=O)(=O)O)NC(=O)C(NC(=O)C(CCNCS(=O)(=O)O)NC(=O)C(NC(=O)C(CCNCS(=O)(=O)O)NC(=O)CCCCC(C)C)C(C)O)CCNC(=O)C(C(C)O)NC(=O)C(CCNCS(=O)(=O)O)NC(=O)C(CCNCS(=O)(=O)O)NC(=O)C(C(C)CC)NC1=O` (stereo not drawn), for which the growth is 56.8% (inactive). The result for `O=C1OC(Oc2ccccc2)(c2ccccc2)c2ccccc21` (stereo not drawn) reads 107% (inactive). With `NC(=O)NC1(C(=O)O)CCCC1`, the growth is 119% (inactive).

As to `c1ccc(-c2oc(-c3ccccc3)c3ccccc23)cc1`, the growth was 109% (inactive). For `O=C1NC(=O)/C(=C/c2ccc(Cl)cc2Cl)N1`, the growth is 106% (inactive). The result for `CN(C)CCC(=O)Nc1ccc(-n2cc(-c3cccc(NC(=S)Nc4cccc(-c5cn(-c6ccc(NC(=O)CCN(C)C)cc6)nn5)c4)c3)nn2)cc1` reads 85.5% (inactive); that for `CC[C@@H](C)/C=C(C)/C=C/C(=O)c1c(O)c(-c2ccc(O)cc2)cn(OC2CC(=O)CCC(C)OC(=O)CC2O)c1=O` (stereo partly drawn), 4.73% (active). For `O=c1c2c(=NCCCN3CCCC3)cc3c(=O)n(CCCN4CCCC4)c(=O)c4c(NCCCN5CCCC5)cc(c(O)n1CCCN1CCCC1)c2c4-3`, the growth was -30.3% (active).

Consider `COc1ccc2ncccc2c1Cc1c(OC)ccc2ncccc12`, for which the growth is 64.1% (inactive). The result for `CN1CCN(CCCCCN=c2cc3c(=O)n(CCCCCN4CCN(C)CC4)c(=O)c4c(NCCCCCN5CCN(C)CC5)cc5c(O)n(CCCCCN6CCN(C)CC6)c(=O)c2c5c4-3)CC1` reads -0.0469% (active); that for `COc1ccccc1-n1c(-c2ccc(O)cc2C)cn2c3c(=O)[nH]c(=O)n(C)c3nc12`, 21.9% (inactive); that for `COc1cccc(C=Nc2cc(C(C)C)c(O)cc2C)c1O`, 111% (inactive).

On to `O=C(c1ccccc1)C(CN1CCCCC1)c1ccccc1` (stereo not drawn), for which the growth was 56% (inactive). Consider `Nc1ccc(N=Nc2ccccc2)cc1[N+](=O)[O-]`, for which the growth was 62.9% (inactive).

For `COc1ccc(C2=NN(C(N)=S)C(c3ccc4c(c3)OCO4)C2)cc1` (stereo not drawn), the growth was -22% (active). Regarding `O=C1NC(=O)/C(=C\c2ccco2)S1`, the growth was 114% (inactive). In the case of `CCCCCCCSc1ncnc2[nH]ncc12`, the growth is 81.7% (inactive). The same measure for `CN(C)CCCN=c1cc2c(=O)n(CCCN(C)C)c(=O)c3c(NCCCN(C)C)cc4c(O)n(CCCN(C)C)c(=O)c1c4c3-2`: -24.6% (active).

Values taken from PubChem BioAssay (NCI).
